Laboratory results from the supplement of paper PMC10849652.
The full data set covers some 7,900 targets. This sample favours those with a hit. About 0.6% of all pairs of compound and target were hits. Unmarked numbers belong to inactive results.

How the values were obtained:
Experiment in all cases: log2 fold change, soluble protein after heating vs DMSO (PISA); higher = thermal stabilisation; K562 cells, 10 uM, 30 min; active = over 0.2 and 3.5 SD of the protein, either way, in both replicates (recomputed)
[1] = compound: CS(=O)(=O)c1ccc(-c2cnc(N)c(C(=O)Nc3ccccc3)n2)cc1
Method in brief: (§1)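 K562 cells (2×10^6 cells/mL) were treated with 10 μM compound for 30 min, and aliquots were heated for 3 min over 48°C-58°C. Pooled aliquots were extracted in PBS with 0.5% NP-40 at 4°C, and the supernatant after 21,000xg for 90 min was measured by TMTpro 16plex LC-MS/MS with channel sums equalised. Reported thermal stability, relative to control samples and from duplicates, is a log2 fold change.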

crizotinib = compound: C[C@@H](Oc1cc(-c2cnn(C3CCNCC3)c2)cnc1N)c1c(Cl)ccc(F)c1Cl [crizotinib]
Method in brief: as §1

[2] = compound: C[C@@H]1COCCN1C2=NC(=NC(=C2)C3(CC3)S(=O)(=O)C)C4=C5C=CNC5=CC=C4
Method in brief: as §1

[3] = compound: C[C@H](C1=CC=C(C=C1)C(=O)NC2=C3C=CNC3=NC=C2)N
Method in brief: as §1

duvelisib = compound: C[C@H](Nc1ncnc2nc[nH]c12)c1cc2cccc(Cl)c2c(=O)n1-c1ccccc1 [duvelisib]
Method in brief: as §1

gandotinib = compound: Cc1cc(Nc2cc(CN3CCOCC3)c3nc(C)c(Cc4ccc(Cl)cc4F)n3n2)n[nH]1 [gandotinib]
Method in brief: as §1

tozasertib = compound: Cc1cc(Nc2cc(N3CCN(C)CC3)nc(Sc3ccc(NC(=O)C4CC4)cc3)n2)n[nH]1 [tozasertib]
Method in brief: as §1

[4] = compound: Cc1cc(SCc2sc(-c3ccc(C(F)(F)F)cc3)nc2C)ccc1OCC(=O)O
Method in brief: as §1

doramapimod = compound: Cc1ccc(-n2nc(C(C)(C)C)cc2NC(=O)Nc2ccc(OCCN3CCOCC3)c3ccccc23)cc1 [doramapimod]
Method in brief: as §1

ispinesib = compound: Cc1ccc(C(=O)N(CCCN)[C@@H](c2nc3cc(Cl)ccc3c(=O)n2Cc2ccccc2)C(C)C)cc1 [ispinesib]
Method in brief: as §1

bafetinib = compound: Cc1ccc(NC(=O)c2ccc(CN3CC[C@H](N(C)C)C3)c(C(F)(F)F)c2)cc1Nc1nccc(-c2cncnc2)n1 [bafetinib]
Method in brief: as §1

[5] = compound: Cc1cccc(CC(=O)N2CCc3c2ccc(-c2cn(C)c4ncnc(N)c24)c3F)n1
Method in brief: as §1

nilotinib = compound: Cc1cn(-c2cc(NC(=O)c3ccc(C)c(Nc4nccc(-c5cccnc5)n4)c3)cc(C(F)(F)F)c2)cn1 [nilotinib]
Method in brief: as §1

[6] = compound: Cc1nc(Nc2n[nH]c3c2CN(C(=O)N[C@H](CN(C)C)c2ccccc2)C3(C)C)c2sccc2n1
Method in brief: as §1

dasatinib = compound: Cc1nc(Nc2ncc(C(=O)Nc3c(C)cccc3Cl)s2)cc(N2CCN(CCO)CC2)n1 [dasatinib]
Method in brief: as §1

[7] = compound: Cc1ncc(-c2ccnc(Nc3ccc(S(C)(=O)=O)cc3)n2)n1C(C)C
Method in brief: as §1

[8] = compound: Cn1cc(-c2ccc3c(c2)CCN3C(=O)Cc2cccc(C(F)(F)F)c2)c2c(N)ncnc21
Method in brief: as §1

[9] = compound: Cn1cc(-c2ccc3nnc(C(F)(F)c4ccc5ncccc5c4)n3n2)cn1
Method in brief: as §1

tipifarnib = compound: Cn1cncc1[C@@](N)(c1ccc(Cl)cc1)c1ccc2c(c1)c(-c1cccc(Cl)c1)cc(=O)n2C [tipifarnib]
Method in brief: as §1

mubritinib = compound: FC(F)(F)c1ccc(/C=C/c2nc(COc3ccc(CCCCn4ccnn4)cc3)co2)cc1 [mubritinib]
Method in brief: as §1

Chain of UniProt Q9Y6Y8 (Q9Y6Y8 whole entry, looked up): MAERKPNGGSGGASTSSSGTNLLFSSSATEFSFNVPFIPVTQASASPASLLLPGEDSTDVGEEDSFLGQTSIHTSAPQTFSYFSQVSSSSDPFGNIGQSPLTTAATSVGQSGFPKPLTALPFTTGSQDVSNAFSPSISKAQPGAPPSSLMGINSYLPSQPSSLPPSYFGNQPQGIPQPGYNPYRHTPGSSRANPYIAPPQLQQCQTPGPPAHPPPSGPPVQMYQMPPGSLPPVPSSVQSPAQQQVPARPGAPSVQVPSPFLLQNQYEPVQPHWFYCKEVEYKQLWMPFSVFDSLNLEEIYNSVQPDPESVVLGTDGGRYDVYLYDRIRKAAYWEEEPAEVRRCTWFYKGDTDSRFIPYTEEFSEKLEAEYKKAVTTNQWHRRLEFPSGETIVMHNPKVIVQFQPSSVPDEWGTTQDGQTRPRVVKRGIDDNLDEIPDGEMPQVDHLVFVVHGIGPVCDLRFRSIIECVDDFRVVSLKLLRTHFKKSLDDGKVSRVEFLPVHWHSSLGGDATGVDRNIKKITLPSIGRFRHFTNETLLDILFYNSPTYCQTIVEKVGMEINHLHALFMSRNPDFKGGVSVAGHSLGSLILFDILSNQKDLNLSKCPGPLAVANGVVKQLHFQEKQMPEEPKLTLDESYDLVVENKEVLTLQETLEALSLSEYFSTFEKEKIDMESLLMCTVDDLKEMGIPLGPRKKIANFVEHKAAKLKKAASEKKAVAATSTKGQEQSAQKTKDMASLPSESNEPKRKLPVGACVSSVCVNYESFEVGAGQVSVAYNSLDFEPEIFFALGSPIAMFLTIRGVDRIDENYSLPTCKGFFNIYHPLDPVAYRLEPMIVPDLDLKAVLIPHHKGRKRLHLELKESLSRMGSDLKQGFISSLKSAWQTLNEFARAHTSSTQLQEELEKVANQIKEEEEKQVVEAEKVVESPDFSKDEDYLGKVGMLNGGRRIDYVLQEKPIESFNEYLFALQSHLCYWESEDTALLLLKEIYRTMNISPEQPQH
Chain of UniProt O95716 (O95716 whole entry, looked up): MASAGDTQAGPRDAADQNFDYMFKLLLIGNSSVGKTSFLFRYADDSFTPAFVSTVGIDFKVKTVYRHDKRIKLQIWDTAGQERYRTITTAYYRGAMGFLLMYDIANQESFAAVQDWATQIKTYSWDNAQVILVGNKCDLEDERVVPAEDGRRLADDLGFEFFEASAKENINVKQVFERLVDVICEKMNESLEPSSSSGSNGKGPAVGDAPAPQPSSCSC
Chain of UniProt Q5RL73 (Q5RL73 whole entry, looked up): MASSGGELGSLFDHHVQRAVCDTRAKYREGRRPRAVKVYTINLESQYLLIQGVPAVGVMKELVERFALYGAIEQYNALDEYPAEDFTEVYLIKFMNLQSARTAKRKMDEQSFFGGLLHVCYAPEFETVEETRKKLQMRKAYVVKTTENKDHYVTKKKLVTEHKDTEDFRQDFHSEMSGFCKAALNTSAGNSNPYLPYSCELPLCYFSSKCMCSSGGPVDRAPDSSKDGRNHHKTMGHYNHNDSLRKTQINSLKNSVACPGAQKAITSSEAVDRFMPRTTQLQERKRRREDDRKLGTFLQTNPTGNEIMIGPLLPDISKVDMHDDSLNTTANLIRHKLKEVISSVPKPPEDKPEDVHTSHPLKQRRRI
Chain of UniProt Q8WZA2 (Q8WZA2 whole entry, looked up): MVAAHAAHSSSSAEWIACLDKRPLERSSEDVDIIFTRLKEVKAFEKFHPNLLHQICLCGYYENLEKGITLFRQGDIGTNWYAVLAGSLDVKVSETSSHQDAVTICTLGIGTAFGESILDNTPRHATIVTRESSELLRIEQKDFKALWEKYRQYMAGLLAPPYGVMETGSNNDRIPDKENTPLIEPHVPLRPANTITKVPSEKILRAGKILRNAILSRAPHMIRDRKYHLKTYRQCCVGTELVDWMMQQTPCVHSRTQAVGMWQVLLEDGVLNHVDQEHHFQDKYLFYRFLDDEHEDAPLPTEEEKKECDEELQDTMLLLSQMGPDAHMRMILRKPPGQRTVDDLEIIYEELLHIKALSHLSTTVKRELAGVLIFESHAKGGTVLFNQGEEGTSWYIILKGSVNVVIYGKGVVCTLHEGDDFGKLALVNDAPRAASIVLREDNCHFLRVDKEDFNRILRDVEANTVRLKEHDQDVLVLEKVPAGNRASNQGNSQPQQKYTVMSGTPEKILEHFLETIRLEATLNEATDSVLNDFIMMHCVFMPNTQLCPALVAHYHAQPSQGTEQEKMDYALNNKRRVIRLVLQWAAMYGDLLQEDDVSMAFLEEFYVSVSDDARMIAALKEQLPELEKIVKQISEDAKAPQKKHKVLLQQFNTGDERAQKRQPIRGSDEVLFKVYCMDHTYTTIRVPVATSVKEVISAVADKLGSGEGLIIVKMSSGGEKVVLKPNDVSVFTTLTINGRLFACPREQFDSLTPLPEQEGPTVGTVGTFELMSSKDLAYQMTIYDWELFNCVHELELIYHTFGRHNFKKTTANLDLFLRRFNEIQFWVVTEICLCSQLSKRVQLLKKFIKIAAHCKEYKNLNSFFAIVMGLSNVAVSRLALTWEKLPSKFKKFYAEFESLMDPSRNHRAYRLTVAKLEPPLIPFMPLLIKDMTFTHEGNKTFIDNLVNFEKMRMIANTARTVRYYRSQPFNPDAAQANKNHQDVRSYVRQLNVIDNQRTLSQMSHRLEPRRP
Chain of UniProt Q04864 (Q04864 whole entry, looked up): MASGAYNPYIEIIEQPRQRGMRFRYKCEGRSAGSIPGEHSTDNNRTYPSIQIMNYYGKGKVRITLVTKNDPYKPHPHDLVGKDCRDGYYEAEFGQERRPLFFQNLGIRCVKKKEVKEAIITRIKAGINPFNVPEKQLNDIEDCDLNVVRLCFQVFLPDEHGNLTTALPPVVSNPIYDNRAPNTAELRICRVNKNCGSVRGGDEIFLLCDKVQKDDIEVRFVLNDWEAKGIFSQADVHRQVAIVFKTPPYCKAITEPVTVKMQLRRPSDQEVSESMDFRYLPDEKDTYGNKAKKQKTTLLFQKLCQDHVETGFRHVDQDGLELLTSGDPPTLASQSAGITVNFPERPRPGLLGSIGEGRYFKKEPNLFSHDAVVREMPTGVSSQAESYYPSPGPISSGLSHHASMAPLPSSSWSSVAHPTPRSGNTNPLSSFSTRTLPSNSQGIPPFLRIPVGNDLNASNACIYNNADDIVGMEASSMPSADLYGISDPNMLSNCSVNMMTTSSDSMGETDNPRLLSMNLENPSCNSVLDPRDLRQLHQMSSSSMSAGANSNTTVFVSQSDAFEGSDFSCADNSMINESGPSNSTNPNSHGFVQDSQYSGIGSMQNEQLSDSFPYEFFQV
Chain of UniProt Q15349 (Q15349 whole entry, looked up): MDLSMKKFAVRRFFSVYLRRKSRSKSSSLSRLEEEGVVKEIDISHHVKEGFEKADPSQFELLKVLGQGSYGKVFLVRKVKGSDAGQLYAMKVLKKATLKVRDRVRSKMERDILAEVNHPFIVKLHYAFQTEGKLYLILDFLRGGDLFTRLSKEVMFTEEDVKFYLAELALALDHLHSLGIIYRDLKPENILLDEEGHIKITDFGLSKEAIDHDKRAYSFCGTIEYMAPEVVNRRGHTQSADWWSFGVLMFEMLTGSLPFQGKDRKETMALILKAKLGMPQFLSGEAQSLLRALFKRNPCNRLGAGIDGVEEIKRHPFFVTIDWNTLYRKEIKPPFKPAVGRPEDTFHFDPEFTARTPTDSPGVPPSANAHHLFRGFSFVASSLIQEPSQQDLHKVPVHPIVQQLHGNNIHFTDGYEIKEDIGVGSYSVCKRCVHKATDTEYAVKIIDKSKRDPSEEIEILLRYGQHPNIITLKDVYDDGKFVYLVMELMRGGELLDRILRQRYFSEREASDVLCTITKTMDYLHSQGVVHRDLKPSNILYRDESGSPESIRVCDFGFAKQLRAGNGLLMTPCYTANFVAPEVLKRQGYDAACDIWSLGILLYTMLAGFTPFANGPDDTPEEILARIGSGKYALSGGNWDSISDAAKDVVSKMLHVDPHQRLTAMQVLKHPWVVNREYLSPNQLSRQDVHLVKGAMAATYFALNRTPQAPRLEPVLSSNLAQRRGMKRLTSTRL
Chain of UniProt Q96EU6 (Q96EU6 whole entry, looked up): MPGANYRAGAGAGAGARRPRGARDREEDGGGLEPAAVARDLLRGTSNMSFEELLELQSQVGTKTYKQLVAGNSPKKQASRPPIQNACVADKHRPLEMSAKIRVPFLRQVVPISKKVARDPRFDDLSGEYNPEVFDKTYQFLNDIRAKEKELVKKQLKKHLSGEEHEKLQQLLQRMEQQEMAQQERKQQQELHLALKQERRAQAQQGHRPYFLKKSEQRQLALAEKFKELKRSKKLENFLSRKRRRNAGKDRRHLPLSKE
Chain of UniProt P04049 (P04049 whole entry, looked up): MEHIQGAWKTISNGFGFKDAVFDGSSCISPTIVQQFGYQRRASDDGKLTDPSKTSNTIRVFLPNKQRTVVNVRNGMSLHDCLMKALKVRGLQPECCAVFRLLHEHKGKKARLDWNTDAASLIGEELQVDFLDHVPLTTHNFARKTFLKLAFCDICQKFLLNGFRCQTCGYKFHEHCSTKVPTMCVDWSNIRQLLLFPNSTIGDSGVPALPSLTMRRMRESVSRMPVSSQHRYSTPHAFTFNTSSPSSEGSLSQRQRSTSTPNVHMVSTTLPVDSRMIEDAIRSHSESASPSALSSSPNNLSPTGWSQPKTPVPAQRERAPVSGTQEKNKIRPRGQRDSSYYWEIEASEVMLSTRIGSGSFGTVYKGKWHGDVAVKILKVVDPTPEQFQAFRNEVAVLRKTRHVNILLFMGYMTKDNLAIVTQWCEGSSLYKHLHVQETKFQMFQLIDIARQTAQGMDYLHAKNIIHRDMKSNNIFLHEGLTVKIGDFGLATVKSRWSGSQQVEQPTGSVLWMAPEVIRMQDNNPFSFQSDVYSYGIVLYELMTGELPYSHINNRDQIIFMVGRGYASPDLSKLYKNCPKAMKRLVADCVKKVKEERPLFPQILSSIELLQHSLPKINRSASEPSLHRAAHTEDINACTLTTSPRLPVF
Chain of UniProt O14796 (O14796 whole entry, looked up): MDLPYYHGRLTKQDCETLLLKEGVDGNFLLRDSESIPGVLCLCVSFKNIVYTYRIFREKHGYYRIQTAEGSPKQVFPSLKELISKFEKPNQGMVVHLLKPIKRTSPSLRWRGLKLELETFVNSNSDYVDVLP

Target | log2 fold change [1] | log2 fold change (crizotinib) | log2 fold change [2] | log2 fold change [3] | log2 fold change (duvelisib) | log2 fold change (gandotinib) | log2 fold change (tozasertib) | log2 fold change [4] | log2 fold change (doramapimod) | log2 fold change (ispinesib) | log2 fold change (bafetinib) | log2 fold change [5] | log2 fold change (nilotinib) | log2 fold change [6] | log2 fold change (dasatinib) | log2 fold change [7] | log2 fold change [8] | log2 fold change [9] | log2 fold change (tipifarnib) | log2 fold change (mubritinib)
RNPEP (UniProt Q9H4A4) | 0.037 | -0.081 | 0.081 | -0.034 | 0.039 | -0.053 | 0.018 | 0.083 | -0.031 | -0.086 | 0.003 | 0.035 | -0.004 | -0.041 | -0.134 | 0.025 | 0.012 | 0.043 | -0.116 | 0.051
SLC19A1 (UniProt P41440) | -0.097 | 0.086 | 0.041 | -0.088 | 0.135 | -0.107 | -0.04 | 0.012 | -0.037 | 0.083 | 0.11 | 0.039 | 0.01 | 0.012 | 0.024 | 0.026 | 0.103 | -0.026 | 0.051 | 0.074
SAP30 (UniProt O75446) | -0.087 | 0.012 | -0.047 | 0.098 | -0.09 | 0.162 |  | 0.124 | -0.088 |  |  | 0.076 | 0.083 | 0.01 | -0.008 | 0.006 | -0.073 |  | 0.068 | -0.118
SEC23IP (UniProt Q9Y6Y8) | 0.142 | -0.238 | 0.055 | 0.039 | 0.021 | -0.212 | -0.002 | 0.074 | 0.043 | -0.166 | -0.23 | 0.036 | -0.017 | -0.061 | -0.143 | -0.026 | 0.148 | 0.009 | -0.057 | 0.014
SCAMP2 (UniProt H3BUB6) | 0.085 | 0.128 | -0.011 | 0.317 | 0.166 |  | -0.159 | -0.305 | -0.088 | -0.258 | -0.226 |  | -0.056 | 0.03 | 0 | -0.069 | 0.062 | 0.095 | 0.188 | 0.023
RAF1 isoform 2 (UniProt P04049) | 0.023 | -0.305 | -0.135 | -0.092 | 0.068 | 0.131 | 0.093 | 0.035 | 0.133 | -0.145 | -0.062 | -0.168 |  |  | -0.191 |  | 0.181 | -0.144 | -0.185 | -0.286
RB1 (UniProt P06400) | 0.041 | -0.112 | 0.117 | -0.07 | 0.033 | -0.168 | -0.001 | -0.024 | 0.022 | -0.002 | 0.006 | 0.01 | 0.015 | -0.378 (active) | 0.011 | -0.716 (active) | 0.082 | 0.011 | 0.004 | 0.046
REL (UniProt Q04864) | 0.079 | -0.04 | 0.005 | 0.02 | -0.034 | -0.321 | 0.026 | 0.028 | -0.003 | -0.088 | -0.185 | 0.03 | -0.094 | -0.438 (active) | -0.115 | -0.018 | 0.013 | 0.059 | -0.011 | 0.034
SH2D1B (UniProt O14796) | -0.031 | -0.765 (active) | 0.075 | -0.201 | 0.102 | -0.692 | -0.479 | -0.08 | -0.072 | 0.06 |  | 0.018 | -0.421 | -0.319 | -1.18 (active) | 0.005 | -0.358 | -0.069 | 0.045 | -0.187
RBM48 isoform 2 (UniProt Q5RL73) | 0.081 | 0.25 | -0.069 | -0.06 |  | 0.152 | -0.245 |  | 0.041 | 0.072 | 0.118 | -0.012 | 0.13 | -0.006 |  | -0.034 | 0.047 | -0.457 | 0.127 | 
RGS10 (UniProt O43665) | 0.014 | -0.045 | 0.012 | -0.231 | 0.008 | -0.023 | 0.053 | 0.024 | 0.006 | 0.017 | -0.08 | 0.032 | -0.057 | 0.002 | -0.034 | 0.009 | 0.126 | -0.031 | -0.043 | -0.019
RPS6KA2 isoform 2 (UniProt Q15349) | 0.026 | -0.148 | 0.128 | -0.057 | 0.047 | -0.048 | 0.042 | 0.063 | -0.057 | -0.058 | -0.112 | 0.15 | 0.008 | -0.571 (active) | -0.228 | -0.013 | 0.001 | 0.021 | -0.069 | 0.085
RABGAP1L isoform 5 (UniProt Q5R372) | 0.071 | 0.003 | 0.022 | 0.046 | 0.008 |  | -0.121 | -0.015 | -0.073 |  | -0.031 |  | 0.112 | -0.003 | -0.054 | -0.047 | -0.002 |  | 0.073 | 0.036
RAPGEF4 (UniProt Q8WZA2) | 0.115 | 0.051 | 0.04 | -0.061 | 0.07 |  | -0.107 | -0.139 | 0.097 |  | -0.075 |  |  |  | 0.088 |  | 0.201 |  |  | 0.038
RAD50, A0A494C0Y7 | 0.029 | -0.024 |  | 0.204 | 0.067 | 0.021 | -0.042 | 0.054 | 0.034 | -0.054 | -0.022 | -0.249 |  |  | 0.028 |  | -0.012 | 0.016 | 0.058 | 0.167
RRP36 (UniProt Q96EU6) | -0.115 |  | -0.645 | 0.271 | -0.16 | 0.182 | 0.031 | 0.022 |  | 0.043 | 0.428 | 0.054 | -0.007 | 0.203 | 0.164 | -0.011 | -0.319 | -0.016 | 0.208 | -0.132
RAB3D (UniProt O95716) |  |  |  | -0.031 | -0.106 | 0.083 | 0.021 | -0.115 |  | 0.2 | -0.142 | -0.052 | 0.01 | 0.066 | 0.221 | -0.116 | 0.075 | -0.201 | 0.065 | 0.285
